PubChem BioAssay (NCI)
The panel holds about 83,000 compounds, 20% with a hit somewhere; the sample as a whole holds those more often.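 Cell lines were cultured in 96-well plates, exposed to a single compound concentration, and assessed for percent growth 48 hours later.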 Values without a mark were called inactive. The source made the active and inactive calls. Rule for the calls: active = growth percent below 10; inactive = the rest.

Assays:
Test in all cases: NCI-60 one-dose screen, 48 h (100 = growth as untreated, 0 = no growth, -100 = all killed)
Settings in all cases: 10 µM unless noted
DU-145 prostate = system: DU-145 prostate
K-562 leukemia = system: K-562 leukemia
MALME-3M melanoma = system: MALME-3M melanoma
MDA-MB-231 breast = system: MDA-MB-231 breast
RXF 393 renal = system: RXF 393 renal
SF-268 CNS = system: SF-268 CNS
SF-295 CNS = system: SF-295 CNS
SF-539 CNS = system: SF-539 CNS
UACC-257 melanoma = system: UACC-257 melanoma
HCT-15 colon = system: HCT-15 colon
HT29 colon = system: HT29 colon
SNB-75 CNS = system: SNB-75 CNS
SNB-19 CNS = system: SNB-19 CNS
U251 CNS = system: U251 CNS
PC-3 prostate = system: PC-3 prostate
SK-MEL-5 melanoma = system: SK-MEL-5 melanoma
UACC-62 melanoma = system: UACC-62 melanoma
LOX IMVI melanoma = system: LOX IMVI melanoma
SK-MEL-28 melanoma = system: SK-MEL-28 melanoma
M14 melanoma = system: M14 melanoma

| Compound | growth (DU-145 prostate) | growth (K-562 leukemia) | growth (MALME-3M melanoma) | growth (MDA-MB-231 breast) | growth (RXF 393 renal) | growth (SF-268 CNS) | growth (SF-295 CNS) | growth (SF-539 CNS) | growth (UACC-257 melanoma) | growth (HCT-15 colon) | growth (HT29 colon) | growth (SNB-75 CNS) | growth (SNB-19 CNS) | growth (U251 CNS) | growth (PC-3 prostate) | growth (SK-MEL-5 melanoma) | growth (UACC-62 melanoma) | growth (LOX IMVI melanoma) | growth (SK-MEL-28 melanoma) | growth (M14 melanoma) |
| --- | --- | --- | --- | --- | --- | --- | --- | --- | --- | --- | --- | --- | --- | --- | --- | --- | --- | --- | --- | --- |
| Cc1nc(NC(=O)COc2ccc(/C=C3\Cc4ccc(Cl)cc4C3=O)cc2)sc1C | 112% | 106% | 238% | 93.7% | 135% | 119% | 110% | 101% | 110% | 104% | 114% | 108% | 106% | 99.4% | 91.9% | 111% | 98.8% | 72.7% | 132% | – |
| COc1ccc(NC2=C(Br)C(=O)C(C)=C(C)C2=O)cc1 | 106% | -2.92% (active) | 94.4% | -55.4% (active) | 102% | 98% | 98.9% | 90.6% | 72.8% | 91.6% | 117% | 72% | 85.2% | 88.3% | 73.1% | 92.3% | 84.4% | -35.6% (active) | 103% | 97% |
| O=C(CCOCCNC(=O)COc1ccc2c(c1)OCC(c1ccc(F)cc1)C2=O)NCCCC(O)(P(=O)(O)O)P(=O)(O)O (configuration not stated) | 108% | 105% | 113% | 107% | 121% | 98.6% | 102% | 101% | 112% | 98.9% | 104% | 89.6% | 99.6% | 107% | 102% | 101% | 105% | 97.8% | 108% | – |
| CSc1nc2ccc(C)cc2cc1/C=N/O | 93% | 94.7% | 108% | 83.5% | 87.3% | 83.1% | 101% | 91.1% | 80.6% | 86.7% | 93.1% | 59.2% | 95.7% | 78.6% | 79% | 90% | 77% | 91.9% | 101% | – |
| Fc1cc2c(cc1Cl)N(c1ncnc3ccc(-c4cnc5cnccn45)cc13)CC2 | 74.7% | 75.2% | 91.3% | 77.5% | 62% | 81% | 107% | 84.6% | 109% | 99.1% | 87.9% | 69.2% | 86.2% | 91.1% | 81.9% | 95.3% | 80.5% | 91% | 97.1% | – |
| COC(=O)/C=C1\S/C(=N\Nc2ccc([N+](=O)[O-])cc2[N+](=O)[O-])N(C2CCCCC2)C1=O | 44.2% | 17.8% | 87.5% | 59.8% | 62% | 71% | 77.1% | 69.2% | 80.1% | 11% | 26.7% | 51.4% | 51.3% | 25.8% | 18.4% | 82.4% | 38.7% | 72.4% | 86.5% | 78.1% |
| Cc1c(C(=O)N[C@@H](Cc2ccccc2)C(=O)C(=O)NCc2ccc(F)cc2)[nH]c2ccccc2c1=O | 105% | 84.2% | 102% | 100% | 103% | 97.4% | 105% | 101% | 101% | 96.2% | 101% | 88.5% | 96.9% | 101% | 86.5% | 98.7% | 91.7% | 99.9% | 100% | – |
| Cc1nc(/N=C(\N)NC(=O)Nc2cccc(Cl)c2)sc1C | 90% | 17% | 62% | 87.9% | 87.8% | 89.5% | 77.2% | 78.3% | 71.7% | 32% | 30.2% | 21.9% | 83.2% | 83.5% | 81.5% | 80.2% | 60.5% | 68.8% | 69% | – |
| CNc1nc2c(s1)C(c1cccc(F)c1)CC(=O)N2 (configuration not stated) | 106% | 95.6% | 110% | 104% | 93.9% | 94.1% | 104% | 92% | 107% | 104% | 104% | 76.8% | 92.8% | 94.6% | 98.5% | 101% | 92.3% | 98.4% | 103% | – |
| CCCCn1c(-c2ccc(C(=O)O/N=C(\N)c3ccc(OC)cc3)cc2)nc(-c2ccccc2)c1-c1ccccc1 | -93.4% (active) | -41% (active) | -51.7% (active) | -6.79% (active) | -49.8% (active) | 9.12% (active) | -40.8% (active) | -77.6% (active) | 43.7% | -47.5% (active) | 21.8% | -31.1% (active) | 23.9% | -52.6% (active) | -7.41% (active) | 41.8% | 29.1% | -93.1% (active) | 47% | – |
| CNc1ccc(Nc2cccc(C)c2)c2c1C(=O)c1ccccc1C2=O | 85% | 92.7% | 147% | 96.1% | 93.4% | 87.5% | 146% | 99% | 107% | 85.1% | 96.6% | 96.3% | 99.6% | 95.4% | 95% | 91% | 64.9% | 81.5% | 114% | – |
| COC(=O)C(Cc1ccccc1)NC(=O)NC(=O)NC(=O)CI (configuration not stated) | 91.2% | -18.8% (active) | -71% (active) | – | 63.9% | 71.8% | 103% | 87.7% | 103% | 12% | 50.1% | 98.9% | 126% | 101% | 87.6% | 89.7% | 6.21% (active) | -78.8% (active) | 51.8% | 35.2% |
| COc1ccc(-c2nc(NCCO)[nH]c(=O)c2C#N)cc1 | 101% | 97.1% | 101% | – | 117% | 99.2% | 97.1% | 104% | 112% | 104% | 94.7% | 91.8% | 105% | 103% | 91.4% | 107% | 102% | 103% | 108% | 99.9% |
| CC/C=C\C[C@@H]1C/C=C2/C(=O)C=C[C@H]2C/C=C\CCCC(=O)O1 | -66.8% (active) | -0.441% (active) | -41.1% (active) | – | -80.6% (active) | -57.6% (active) | -18.1% (active) | -64.3% (active) | -41.7% (active) | -43.5% (active) | -72.4% (active) | 32.2% | -31.4% (active) | -94.2% (active) | -37.6% (active) | -89.3% (active) | -61.1% (active) | -77.1% (active) | -75.6% (active) | -48.8% (active) |
| CCCCCCCNC(=O)CCCNc1ncnc2c1ncn2-c1cccc(C(C)O)c1 (configuration not stated) | 94.4% | 41.6% | 84.8% | – | 89.9% | 83.8% | 93.6% | 94.1% | 121% | 87.2% | 93.7% | 104% | 96.3% | 96.9% | 85% | 85.9% | 90.3% | 101% | 96.2% | 89.3% |
